GPR151 activ = activators of human GPR151, primary screen, cell-based, PathHunter beta-arrestin, luminescence | 650,000 compounds, 1% hits | AID 1508602, 2020 | activation, % at 11.2 µM | PathHunter beta-arrestin GPR151 cells; in the data active means activation above about 4.9%
MITF inh = MITF inhibitors, primary screen, biochemical, AlphaScreen, human. inhibition, % at 2.6 µM. AlphaScreen MITF homodimerization, bead proximity signal. 650,000 compounds, 0.91% hits. Microphthalmia-associated transcription factor (Homo sapiens), O75030; in the data active means inhibition above about 50%
Target sequence (O75030 whole entry, looked up): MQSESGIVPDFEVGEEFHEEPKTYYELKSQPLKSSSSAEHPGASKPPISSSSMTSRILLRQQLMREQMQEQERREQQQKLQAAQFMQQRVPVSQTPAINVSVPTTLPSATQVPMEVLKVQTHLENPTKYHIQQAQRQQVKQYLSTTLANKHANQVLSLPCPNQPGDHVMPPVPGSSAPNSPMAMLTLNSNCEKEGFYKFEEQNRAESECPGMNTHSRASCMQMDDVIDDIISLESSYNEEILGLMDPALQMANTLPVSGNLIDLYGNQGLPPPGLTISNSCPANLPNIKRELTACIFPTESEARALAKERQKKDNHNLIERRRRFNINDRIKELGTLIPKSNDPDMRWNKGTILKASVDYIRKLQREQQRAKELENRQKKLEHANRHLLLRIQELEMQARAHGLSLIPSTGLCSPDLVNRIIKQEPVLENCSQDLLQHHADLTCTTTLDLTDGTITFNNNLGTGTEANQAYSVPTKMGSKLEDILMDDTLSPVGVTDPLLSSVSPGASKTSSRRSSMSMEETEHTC
TEAD-YAP inh = TEAD-YAP interaction inhibition, primary screen, TEAD-YAP interaction inhibitor project, luminescence, HEK-TIYL cells | TEAD-Gal4/YAP UAS-luciferase luminescence | inhibition, % at 9.12 µM | 640,000 compounds, 1.4% hits; in the data active means inhibition above about 32%
FBW7 activator = FBW7 E3 ligase activators, primary screen, biochemical, AlphaScreen, human | F-box/WD repeat-containing protein 7 (Homo sapiens), Q969H0 | 650,000 compounds, 0.13% hits | normalized activity (activation), % at 26.1 µM | AlphaScreen FBW7–phospho-cyclin E peptide binding, activator screen; in the data active means normalized activity above about 1.9%;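 further: purified mutant Fbw7 with reduced substrate affinity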
Of the large screens only hits and unclear results are named; the others gave an inactive call; ! = not confirmed by another sample. Shown are actives, neighbours in structure and some others; about 3.5% of the full set was active somewhere.

COc1cc([N+](=O)[O-])cc(/C=N/NC(=O)c2ccccc2O)c1O	MITF inh 79
CC(=O)C1=C(c2ccccc2)S/C(=C2/C(=S)C(C)(C)Nc3ccc(C)cc32)S1	MITF inh 57.0
CCn1c(=O)cc(SCC(=O)NCc2cccs2)c2ccccc21	TEAD-YAP inh 43
Cc1ccc(NC(=O)C2CCCN2C(=O)NCc2ccccc2)c(C)c1 (stereo not given)	none
COC(=O)C1(C)NC(c2ccc(O)c(OC)c2)C2C(=O)N(C)C(=O)C21 (stereo not given)	none
N#CC1=C(N)Oc2c(ccc3ccccc23)C1c1cccc([N+](=O)[O-])c1 (stereo not given)	TEAD-YAP inh 66.0
COc1ccc2c(c1)CCc1c(C(=O)Nc3cccc(O)c3)noc1-2	TEAD-YAP inh 95
COc1cc(NC(=O)c2cccc(-n3ncc4cc(Nc5ccccc5Cl)ccc43)c2)cc(OC)c1OC	none
CCOC(=O)C(C)Oc1ccc2c(=O)c(Oc3ccc(OC)cc3)coc2c1 (stereo not given)	none
COc1ccccc1NC(=S)Nc1ccc(N2CCOCC2)cc1	TEAD-YAP inh 33
CCc1ccc(NC(=O)c2cnn3ccccc23)cc1	TEAD-YAP inh 89
COc1ccc(C)cc1NC(=O)C1c2ccccc2Oc2ccccc21	none
CSc1ccc(/C=C2/C(=O)ON=C2c2ccccc2)cc1	none
CC(C)(C)c1ccc(NC(=O)Nc2ccccc2NC(=O)c2ccccn2)cc1	TEAD-YAP inh 68
O=c1[nH]cc(F)c(=O)[nH]1	TEAD-YAP inh 34.9!
CC(=O)CSc1nc(C2CC2)cc(C(F)(F)F)c1C#N	FBW7 activator 2.7
CN1CCCN(C(=O)C2CC23CCN(Cc2ccc(-c4ccc(Cl)cc4)o2)CC3)CC1 (stereo not given)	none
CCN1CCN(c2ncn(-c3ccc(Nc4nccc(-c5cccc(N6CCOCC6)c5)n4)cc3)n2)CC1	TEAD-YAP inh 55.0
Cc1ccccc1C(=O)/C(C#N)=N/Nc1c(C)n(C)n(-c2ccccc2)c1=O	MITF inh 70
CCC(=O)Nc1nnc(C2CCCCC2)s1	none
N#Cc1cc(-c2ccnc(Nc3ccc(N4CCNCC4)cc3)n2)cc(N2CCOCC2)c1	TEAD-YAP inh 31.9
Cc1ccc(S(=O)(=O)N2CCN(C3Cc4ccccc4C3)CC2)cc1	none
COc1ccc(CN2CCCC(C(=O)NN)C2)cc1 (stereo not given)	none
O=C1CSc2ccc(C(=O)NCCc3ccccc3Cl)cc2N1	none
COc1ccc(C)cc1NC(=O)N1CCC(CO)(CC2CCCCO2)CC1 (stereo not given)	none
CCOc1ccc(S(=O)(=O)Nc2cc3c(C(=O)OCc4ccccc4)c(C)oc3c3ccccc23)cc1	none
O=C(N/C(=C/c1ccccc1O)C(=O)N1CCCCC1)c1ccccc1	TEAD-YAP inh 74
Cc1nc(C)c(C(=O)NC(C)c2cnn(-c3ccccn3)c2C)s1 (stereo not given)	TEAD-YAP inh 45
CCCCN(CCCC)S(=O)(=O)c1ccc(C(=O)Nc2sc3c(c2C(=O)OCC)CCN(C(C)C)C3)cc1	none
CC(C)N(Cc1nc(-c2ccccc2)no1)C(=O)CCN1C(=O)c2ccccc2C1=O	none
COCCn1c(C)cc(C(=O)COC(=O)c2ccc[nH]c2=O)c1C	TEAD-YAP inh 62
CCN(CC)c1ccc(/C=C/C23NC(=O)CCN2c2ccc(C)cc2C3(C)C)cc1 (stereo not given)	TEAD-YAP inh 52
O=C(CCn1c(=O)[nH]c2ccccc2c1=O)NCCc1c[nH]c2ccccc12	none
O=C(CSc1nc2cc(C(=O)N3CCCCC3)ccc2c(=O)n1C1CCCCC1)c1ccccc1	none
COc1ccc([N+](=O)[O-])cc1NC(=O)COc1ccc(Br)cc1C	TEAD-YAP inh 84
O=C1NC(=S)NC(=O)C1=Cc1cccc(OCc2ccc(C(=O)O)cc2)c1	none
CC(C)(CO)NCC(O)CON=C1c2ccccc2-c2ccccc21 (stereo not given)	none
CCOc1cc([N+](=O)[O-])ccc1NC(=O)CC1Sc2ccccc2NC1=O (stereo not given)	TEAD-YAP inh 58
COc1cc(C)c2c(c1)oc(=O)c1ccccc12	FBW7 activator 2.2
COC(=O)c1ccc(C2Oc3c(OC)cccc3C3CC(c4ccc(OC)cc4)=NN32)cc1 (stereo not given)	none
COc1ccc(C(CNC(=O)c2ccc(Br)cc2)N(C)C)cc1 (stereo not given)	none
Cc1cccc(C(=O)N(CCN(C(=O)c2cccc(C)c2)c2ccccc2)c2ccccc2)c1	none
CCOC(=O)c1[nH]c(C)c(C(=O)Nc2ccc(C)cc2C)c1C	TEAD-YAP inh 51
S=c1[nH]c2cc(Cl)ccc2n1C1CCCCC1	FBW7 activator 3.1
O=C(N/N=C/c1ccc([N+](=O)[O-])cc1)c1cccc(O)c1	TEAD-YAP inh 40
COCCNc1nccn2c(-c3ccoc3)cnc12	FBW7 activator 2.1
NC(=O)c1ccc(NC(=O)CSc2nc(-c3ccccc3)cs2)cc1	none
CN(C)c1ccc(-c2nc3ccccc3n2C)cc1	TEAD-YAP inh 93
Cc1c(C(=O)OC(C)C)[nH]c2c1C(=O)CC(c1cccs1)C2 (stereo not given)	TEAD-YAP inh 60
COc1cccc(/C=N\Nc2ncccc2[N+](=O)[O-])c1O	TEAD-YAP inh 64
CCC1Oc2ccc(C)cc2N(CC(=O)O)C1=O (stereo not given)	none
C=CCOc1ccc(C2C3=C(CC(C)(C)CC3=O)N(CC)C3=C2C(=O)CC(C)(C)C3)cc1	none
COc1ccccc1N1CCN(Cc2cc(Cl)c(O)c3ncccc23)CC1	MITF inh 73.7, TEAD-YAP inh 81.9
O=C(Nc1nc2ccc(-c3cn[nH]c3)cc2s1)C1CNCC1c1ccccc1 (stereo not given)	TEAD-YAP inh 54
COc1ccc([C@@H]2[C@@H](C(=O)c3ccccc3)N3c4ccc(Cl)cc4C=C[C@@H]3C2(C#N)C#N)cc1OC	none
CN1CCCCC1C(=O)N/N=C/c1c(O)ccc2ccccc12 (stereo not given)	MITF inh 84, TEAD-YAP inh 78
O=C(NCc1cccc(C(F)(F)F)c1)c1cnc(N2CCN(Cc3ccc4c(c3)OCO4)CC2)s1	none
c1ccc(-n2cnc3c(NC4CC4)nc(Nc4nccc5ccccc45)nc32)cc1	TEAD-YAP inh 43
COc1cccc(N2CCN(c3c4c(nc5nncn35)CCC4)CC2)c1	TEAD-YAP inh 36.7
O=c1c(-c2cnn(-c3ccccc3)c2)coc2cc(O)ccc12	TEAD-YAP inh 33.0
Cc1cccc(CN2CCN(C(=O)CCl)CC2)c1	TEAD-YAP inh 38
O=C(NN=C1CCCC1)C(O)(c1ccccc1)c1ccccc1	none
C=CCNC(=O)CN1CCC(O)(c2ccccc2)CC1	none
NC(=O)c1cn(-c2ccccc2)nc1-c1ccc(Cl)cc1	none
COc1cccc(OCC(=O)NCc2ccccn2)c1	none

Screening results from PubChem.
